HT1080 IDH1KD tx: HT-1080 IDH1 knockdown cell toxicity (counter line) | Potency, µM (doses to about 46.1 µM), inactives show top-dose activity, negative = toxicity, most hits filed as cytotoxic | HT-1080 IDH1 knockdown viability, ATP luminescence, 48 h | actives 2% (n = 360,000);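 also: potency is read from the fitted curve at half-maximal effect; 0% = DMSO wells and -100% = cell-free medium wells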
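Knockdown cells (IDH1KD HT-1080) received compounds 2 h after plating at 750 cells/well and were kept 48 h at 37 °C in 5% FBS RPMI. A CellTiter-Glo luminescence read gave % activity for curve fitting.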
DT40 TDP1 no CPT: qHTS for Inhibitors of human tyrosyl-DNA phosphodiesterase 1 (TDP1): qHTS in cells in absence of CPT | DT40 Tdp1-/- hTDP1 cells, no CPT, ATP luminescence, 48 h | AID 686978, 2013 | actives 15% (n = 420,000) | Potency, µM (highest dose often 46.2 µM), for the others: at the top dose activity change, negative = growth inhibition, hits mostly inhibitors; also: potency is read from the fitted curve at half-maximal effect; nearly all actives have a fitted effect of over 55% in size
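Stably hTDP1-transfected Tdp1-null chicken DT40 cells were treated with library compounds minus camptothecin and grown for at least 48 hr at 37 °C, after which cellular ATP was quantified by luminescence.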
IL-1B inflam inh: blocks inflammasome-driven IL-1 beta release. THP-1 LPS/ATP IL-1B secretion, AlphaLISA, 16 h; hits give low values. activity change, % at 57.5 µM. actives 4.7% (n = 360,000); in the data active = activity change below about -50%; inconclusive = mostly about -30% to -49%
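Secreted IL-1B measured by AlphaLISA bead assay after 16 h compound exposure of THP-1 cells; compounds (final up to 57.5 uM) added 1 h before LPS (250 ng/mL) and ATP (1.25 mM) stimulation; lower signal means less secretion.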
12-LOX inh: inhibitors of human 12S-lipoxygenase ALOX12; P18054; purified 12hLO, xylenol orange hydroperoxide absorbance; Potency, µM (titrated, usually from 108 µM), without a hit: top-dose activity change, negative = inhibition, actives largely listed as inhibitors; actives 1.1% (n = 580,000); also: potency is read from the fitted curve at half-maximal effect
Target sequence (P18054 whole entry, looked up): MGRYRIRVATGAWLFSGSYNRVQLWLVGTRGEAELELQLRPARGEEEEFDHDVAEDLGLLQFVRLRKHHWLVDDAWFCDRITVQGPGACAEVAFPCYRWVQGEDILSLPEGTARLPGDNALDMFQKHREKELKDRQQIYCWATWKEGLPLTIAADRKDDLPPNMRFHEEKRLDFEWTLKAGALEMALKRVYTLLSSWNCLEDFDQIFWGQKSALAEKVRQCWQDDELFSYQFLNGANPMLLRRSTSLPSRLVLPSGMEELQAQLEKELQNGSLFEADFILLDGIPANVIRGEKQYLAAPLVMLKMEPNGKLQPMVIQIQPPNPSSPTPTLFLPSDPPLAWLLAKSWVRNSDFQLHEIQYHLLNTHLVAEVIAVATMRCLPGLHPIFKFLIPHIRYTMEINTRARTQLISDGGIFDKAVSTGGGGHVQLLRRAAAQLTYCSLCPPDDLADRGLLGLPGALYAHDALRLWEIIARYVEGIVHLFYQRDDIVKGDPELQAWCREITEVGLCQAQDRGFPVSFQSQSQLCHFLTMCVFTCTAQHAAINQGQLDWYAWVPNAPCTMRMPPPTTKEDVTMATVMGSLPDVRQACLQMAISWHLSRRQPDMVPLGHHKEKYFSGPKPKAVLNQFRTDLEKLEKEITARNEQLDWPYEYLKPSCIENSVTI
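Purified human 12hLO (150 nM final) in 25 mM Hepes, 0.01% Triton X-100, pH 7.0 was preincubated 15 min at room temperature with compound. Then 40 uM arachidonic acid was added, 30 min. Hydroperoxide was read by Fe-XO absorbance ratio 573/405 nm.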
DT40 TDP1 CPT: growth inhibition of DT40 Tdp1-/-;hTDP1 cells with camptothecin (screen for TDP1 inhibitors) | actives 12% (n = 420,000) | Potency, µM (titrated, usually from 46.2 µM), for inactives: at the top dose activity change, negative = growth inhibition, most hits filed as inhibitors | chicken DT40 Tdp1-/-;hTDP1 cells + 20 nM CPT, ATP luminescence, 48 h | AID 686979; also: potency is read from the fitted curve at half-maximal effect; nearly all actives have a fitted effect of over 55% in size
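Chicken DT40 Tdp1-/- cells stably complemented with human TDP1 were seeded at 400 cells/well in medium containing 20 nM camptothecin, exposed to pin-transferred compounds, and grown at 37 °C for at least 48 hr. Viability was read as ATP luminescence.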
HT1080NT lethal: kills 2HG-producing HT-1080-NT fibrosarcoma cells; Potency, µM (titrated, usually from 46.1 µM), for the others: at the top dose activity, negative = less viability, actives largely listed as cytotoxic; HT-1080-NT fibrosarcoma viability, CellTiter-Glo ATP luminescence, 48 h; actives 1.6% (n = 360,000);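 also: NT is the 2HG producing partner of a matched IDH1 knockdown line; potency is read from the fitted curve at half-maximal effect; 0% = DMSO-treated cells and -100% = media-only wells without cells; nearly all actives have a fitted effect of over 55% in size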
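HT-1080-NT; 750 cells/well; 5% FBS RPMI; 48 h compound, 37 degrees C; CellTiter-Glo luminescence; curve fitting and curve-class assignment.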
Numbers without * were called inactive; ? = inconclusive; nt = no result shown; ! = not confirmed by another sample; [ ] = dose if it differs, or a comment. Shown is part of a subset that was picked to be rich in hits. Unless noted, calls follow the shape of the dose curve; as a rule, active = well fitted curve in the direction sought with a large enough effect; inconclusive = small, poorly fitted or top-dose-only effect, or another doubt; inactive = no such curve, though single readings can be large; an effect the other way counts as inactive or inconclusive. Unless noted, % is scaled to controls: 0 for no effect and ±100 for the full control effect.

SMILES | HT1080 IDH1KD tx | DT40 TDP1 no CPT | IL-1B inflam inh | 12-LOX inh | DT40 TDP1 CPT | HT1080NT lethal
CSc1ccc(CN2C(=O)C(C)Oc3c(C(C)=O)cccc32)cc1 (stereo not given) | 10.7% | ? | -0.5 | 1.4% | ? | -9.1%
CN(C)S(=O)(=O)Oc1ccsc1C(=O)Nc1cccc(Cl)c1 | -0.1% | -23.6% | -19.6 | 0.0% | 3.2% | -6.3%
Cc1ccc(S(=O)(=O)c2nnn(-c3cccc(Cl)c3)c2C)cc1 | nt | nt | nt | -11.8% | nt | nt
OCCCn1c(-c2ccc(F)cc2)csc1=Nc1ccc(F)cc1 | nt | 14.6µM* | nt | ? | 9.2µM* | nt
COc1ccccc1NC(=O)CSc1nc2ccsc2c(=O)n1C | nt | nt | nt | -10.6% | nt | nt
COc1ccccc1-c1nnc(NC(=O)c2ccc(S(=O)(=O)N(C)C)cc2)o1 | ? | 23.1µM* | 7.0 | 1.2% | ? | -23.8%
O=C(c1cccn1-c1nnc(N2CCCC2)s1)N1CCN(c2ccc(F)cc2)CC1 | nt | 18.4µM* | nt | -2.7% | 16.4µM* | nt
O=C(NC1CCCCC1)c1c[nH]c2ccc(S(=O)(=O)Nc3ccccc3F)cc2c1=O | nt | ? | nt | ? | -0.8% | nt
O=C1/C(=C\c2ccco2)NC(=S)N1c1ccccc1 | -5.8% | 29.1µM* | -22.4 | 15.8µM* | -13.2% | -10.5%
Cc1cc(C)cc(Nc2cc(=O)n(C3CCCCC3)c(=O)[nH]2)c1 | ? | 18.4µM* | 22.2 | -2.0% | ? | ?
COc1ccc(CCNC(=O)CN(c2ccc(Cl)c(C(F)(F)F)c2)S(C)(=O)=O)cc1OC | nt | nt | nt | 49.9% | nt | nt
CCn1ncc(C2=NOC(C(=O)NCc3ccc(OC)cc3)C2)c1C (stereo not given) | ? | ? | 31.3 | 12.8% | 16.4µM* | ?
Cc1cn2nc(C(=O)N3CCC(NC(=O)Cc4ccc(Cl)cc4)CC3)cc2c(=O)[nH]1 | nt | nt | nt | 3.6% | nt | nt
O=C(CSc1nc(Cl)nc2nc[nH]c12)NCCc1ccc(O)cc1 | nt | nt | nt | -3.0% | nt | nt
CCCn1c(C(O)c2ccc(C)cc2)nc2ccccc21 (stereo not given) | -0.2% | ? | 1.9 | 0.0% | ? | 3.3%
CN(C)c1ccc(C(=O)N2CCC(n3cc(-c4nc(-c5ccccc5)no4)nn3)CC2)cc1 | nt | nt | nt | 12.1% | nt | nt
NC(=S)N/N=C/C1=C(c2ccccc2)C2C=CC1C2 (stereo not given) | nt | nt | nt | 8.91µM* | nt | nt
O=C(Nc1ccccc1N1CCCCC1)C1=COCCO1 | -0.2% | 11.6µM* | 33.6 | 12.5% | ? | -17.1%
CN1CCN(c2nc3nnnn3c3sc4c(c23)CCN(Cc2ccccc2)C4)CC1 | nt | nt | nt | -1.8% | nt | nt
O=C(O)/C=C/c1ccc(-c2ccc(Br)cc2Cl)o1 | nt | nt | nt | 7.94µM* | nt | nt
CN(C(=O)c1ccc(NC(=O)Cc2cccc([N+](=O)[O-])c2)cc1)C1CCCC1 | -4.5% | -20.9% | ? | -0.4% | ? | -4.4%
O=[N+]([O-])c1ccc2nc(Cl)nc(-c3ccccc3)c2c1 | -3.0% | 7.31µM* | -5.5 | nt | 11.6µM* | -2.4%
COc1ccccc1N(CC(=O)NC1CCCC1)C(=O)c1csnn1 | 20.8% | ? | 5.3 | 0.0% | 1.8% | 15.5%
Cc1sc(NC(=O)CC(C)(C)C)c(C#N)c1C | nt | nt | nt | 12.6µM* | nt | nt
Cc1ccc(C(=O)N(CCN2CCCCC2)CC2CCCN(C3CCCC3)C2)s1 (stereo not given) | -13.2% | 20.6µM* | 0.0 | 61.2% | ? | ?
Cn1nc(C(F)(F)F)c2cc(C(=O)Nc3ccc(F)c(Cl)c3)sc21 | 9.6% | ? | nt | 0.0% | 10.9% | 0.0%
COC(=O)c1ccccc1NC(=S)NC(NC(=O)COc1ccccc1)C(Cl)(Cl)Cl (stereo not given) | 5.2% | -19.7% | -76.6* | ? | -1.6% | 6.7%
NNc1nc(NCc2ccccc2)nc(Nc2ccccc2)n1 | nt | nt | nt | 10.1% | nt | nt
COc1ccc(-n2nnnc2N2CCN(C(=O)Nc3ccc(C)c(F)c3)CC2)cc1C | nt | nt | nt | -2.4%[6.33 µM] | nt | nt

From PubChem BioAssay
